Assay [1] in a line: ATG_PXRE_CIS: Attagene CIS-FACTORIAL HepG2 Assay for human Pregnane X Receptor Element (PXRE) (AID 2282957). As to conditions: HepG2 Attagene CIS-FACTORIAL PXRE reporter, mRNA; actives raise or lower the signal. The essentials:
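HepG2 cells transiently transfected with cis-regulated multiple reporter transcription units; endogenous factor activity measured as reporter mRNA 24 h after dosing. RT-PCR, fluorescent primer extension, HpaI digestion, capillary electrophoresis; bidirectional fit versus DMSO baseline.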

Assay [2] in a line: ATG_PPRE_CIS: Attagene CIS-FACTORIAL HepG2 Assay for human Peroxisome Proliferator-activated Response Element (PPRE) (AID 2282958). To be noted: HepG2 PPRE cis-element reporter, Attagene transcription factor profiling; actives raise or lower the signal. The essentials:
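HepG2, transient MRTU transfection (cis promoter elements, endogenous TFs). 24 h dosing. RNA → oligo(dT) RT → PCR → 6-FAM primer extension → HpaI digest → CE. Bidirectional fit vs DMSO.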

A short description of assay [3]: ATG_RORE_CIS: Attagene CIS-FACTORIAL HepG2 Assay for human RAR-related Orphan Receptor Element (RORE) (AID 2282959). To be noted: HepG2 Attagene cis-factorial RORE reporter, mRNA; actives raise or lower the signal. The essentials: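 Transient MRTU transfection of human HepG2 liver cells (FuGene 6); 24 h compound exposure; TriZol RNA, oligo(dT) RT, PCR, FAM labeling, HpaI cut, CE fragment analysis. DMSO = negative control/baseline.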

Assay [4] is described as follows: ATG_Sox_CIS: Attagene CIS-FACTORIAL HepG2 Assay for human SRY-box transcription factor (SOX) (AID 2282960). To be noted: HepG2 Attagene cis-factorial SOX reporter, mRNA; actives raise or lower the signal. The method in brief: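 Endogenous factor activity in human liver HepG2 cells carrying transfected cis-regulated reporter units. RNA taken 24 h post-dose, reverse-transcribed, PCR-amplified and sized by capillary electrophoresis. Gain or loss of signal fitted relative to DMSO.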

Assay [5] has as its target Transcription factor Sp1 (Homo sapiens) (UniProt P08047). Briefly: ATG_Sp1_CIS: Attagene CIS-FACTORIAL HepG2 Assay for human Specificity Protein 1 (Sp1) (AID 2282961). As to conditions: HepG2 Sp1 cis-reporter transcription, actives raise or lower the signal. The method in brief:
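Transient MRTU-transfected HepG2, 24 h compound exposure. Total RNA → oligo(dT) RT → PCR of reporter → 6-FAM primer extension → HpaI digest → CE. Endpoint fitted both directions vs DMSO.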

Assay [6] can be described thus: ATG_SREBP_CIS: Attagene CIS-FACTORIAL HepG2 Assay for human Sterol Regulatory Element Binding (SREBP) (AID 2282962). As to conditions: HepG2 Attagene cis-factorial SREBP reporter, mRNA; actives raise or lower the signal. The essentials:
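Transfected HepG2 (cis-regulated reporter library, endogenous TFs) → compound 24 h → total RNA → oligo(dT) RT → reporter-specific PCR → FAM primer extension, HpaI cut → CE fluorescence. Fit bidirectional vs DMSO.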

The target in assay [7] is Signal transducer and activator of transcription 3 (Homo sapiens) (UniProt P40763). The assay is described as follows: ATG_STAT3_CIS: Attagene CIS-FACTORIAL HepG2 Assay for human Signal Transducer and Activator of Transcription 3 (STAT3) (AID 2282963). As to conditions: HepG2, Attagene cis-factorial STAT3 reporter transcription; actives raise or lower the signal. The method in brief:
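HepG2 cells transiently transfected with multiple cis-element-driven reporter units report endogenous transcription factor activity. After 24 h compound exposure, reporter mRNA is measured by RT-PCR, 6-FAM labelling, HpaI digestion and capillary electrophoresis. Fitted bidirectionally versus DMSO.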

The nature of assay [8]: ATG_TA_CIS: Attagene CIS-FACTORIAL HepG2 Assay for human TA Basal Promoter (AID 2282964). To be noted: HepG2 Attagene CIS-factorial TA basal promoter reporter; actives raise or lower the signal. The essentials:
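Read-out: fluorescent reporter-transcript fragments resolved by capillary electrophoresis after RT-PCR and HpaI digestion. Source: HepG2 cells carrying transiently transfected multi-reporter cis constructs, treated 24 h. Endpoint fitted bidirectionally relative to DMSO.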

Assay [9] in a line: ATG_TAL_CIS: Attagene CIS-FACTORIAL HepG2 Assay for human TAL Basal Promoter (AID 2282966).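 Also: background control endpoint measuring basal TAL promoter reporter mRNA not a specific factor.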 As to conditions: HepG2 Attagene cis-factorial TAL promoter reporter; actives raise or lower the signal. The method in brief:
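HepG2 cells were transiently transfected with promoter-driven multiplexed reporter units and dosed for 24 h. Reporter mRNA was measured by RT-PCR with capillary electrophoresis fluorescence; bidirectional fits used DMSO as baseline, serving as a background control.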

Assay [10] can be described thus: ATG_TGFb_CIS: Attagene CIS-FACTORIAL HepG2 Assay for human Transforming Growth Factor (TGF) (AID 2282967). To be noted: HepG2 Attagene CIS TGFb reporter, mRNA transcription; actives raise or lower the signal. The essentials: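 Transient MRTU transfection of HepG2 (FuGene 6). Dose 24 h. TriZol RNA, oligo(dT) RT, PCR, 6-FAM primer extension, HpaI cut, CE. Bidirectional fit, DMSO = baseline.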

For assay [11], the target named is Estrogen receptor (Homo sapiens) (UniProt P03372). The assay is described as follows: ATG_ERa_TRANS: Attagene TRANS-FACTORIAL HepG2 Assay for human Estrogen Receptor alpha (ERa) (AID 2282970; active = hit-call score of the fitted dose curve at least 0.9, where 1 is the maximum). To be noted: HepG2 Attagene TRANS ERa GAL4 reporter, mRNA. The method in brief: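 HepG2 cells transiently transfected with multiplexed GAL4-UAS reporter units; ERa activity read via exogenous chimeric NR-Gal4 protein. After 24 hour compound exposure, reporter mRNA measured by RT-PCR with 6-FAM labelling and capillary electrophoresis; gain-of-signal fitted relative to DMSO.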
Estrogen receptor (Homo sapiens), sequence (P03372 whole entry, looked up, the tested form may be a part): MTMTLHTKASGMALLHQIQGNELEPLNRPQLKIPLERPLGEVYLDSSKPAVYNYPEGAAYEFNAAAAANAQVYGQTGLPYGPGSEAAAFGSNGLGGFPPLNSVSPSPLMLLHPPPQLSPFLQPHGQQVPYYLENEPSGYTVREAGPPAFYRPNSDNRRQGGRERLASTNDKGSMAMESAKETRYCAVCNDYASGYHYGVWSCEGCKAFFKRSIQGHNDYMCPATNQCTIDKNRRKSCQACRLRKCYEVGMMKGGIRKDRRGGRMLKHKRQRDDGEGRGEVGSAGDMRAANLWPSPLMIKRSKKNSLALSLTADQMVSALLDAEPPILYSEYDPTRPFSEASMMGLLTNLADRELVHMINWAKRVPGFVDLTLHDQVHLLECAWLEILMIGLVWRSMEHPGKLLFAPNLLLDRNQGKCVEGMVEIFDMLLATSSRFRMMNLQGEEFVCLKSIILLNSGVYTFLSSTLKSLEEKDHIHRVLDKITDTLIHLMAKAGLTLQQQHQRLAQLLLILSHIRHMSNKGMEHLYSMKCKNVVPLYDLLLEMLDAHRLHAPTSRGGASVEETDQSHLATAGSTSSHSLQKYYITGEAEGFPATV

Assay [12] has as its target X-box-binding protein 1 (Homo sapiens) (UniProt P17861). Briefly: ATG_Xbp1_CIS: Attagene CIS-FACTORIAL HepG2 Assay for human X-box Binding Protein 1 (XBP1) (AID 2282972). As to conditions: HepG2 XBP1 cis-element reporter, Attagene multiplex; actives raise or lower the signal. The method in brief:
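HepG2, transient MRTU transfection (cis-promoter driven), 24 h compound exposure. Total RNA → oligo(dT) RT → PCR → 6-FAM labeling → HpaI cut → CE. Bidirectional fit vs DMSO.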

The nature of assay [13]: ATG_M_19_TRANS: Attagene TRANS-FACTORIAL HepG2 Assay for M19 Transcription Factor (Internal Marker) (AID 2282974; active = hit-call score of the fitted dose curve at least 0.9, where 1 is the maximum). As to conditions: HepG2 Attagene TRANS-FACTORIAL M19 internal marker reporter. The essentials: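 Fluorescence of 6-FAM-labelled reporter cDNA fragments, separated by capillary electrophoresis, served as the readout. These derived from HepG2 cells carrying transfected GAL4-UAS reporter units after 24 h dosing, with DMSO as negative control.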

Assay [14] in a line: ATG_GAL4_TRANS: Attagene TRANS-FACTORIAL HepG2 Assay for GAL4 (Internal Marker) (AID 2282976; active = hit-call score of the fitted dose curve at least 0.9, where 1 is the maximum). As to conditions: HepG2 Attagene TRANS GAL4 internal marker reporter. The essentials: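 HepG2 cells transiently transfected with multiplexed GAL4-UAS reporter constructs were dosed for 24 h. Reporter mRNA was measured by RT-PCR, 6-FAM primer extension, HpaI digestion and capillary electrophoresis, and gain of signal was fitted relative to DMSO.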

A short description of assay [15]: ATG_TCF_b_cat_CIS: Attagene CIS-FACTORIAL HepG2 Assay for human T-Cell-Factor with beta-catenin (TCF/b-cat) (AID 2282965). As to conditions: HepG2 TCF/beta-catenin cis-reporter transcription, actives raise or lower the signal. The essentials: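 HepG2, transient MRTU transfection, cis-element-driven reporters (endogenous TFs). 24 h compound exposure. Readout: reporter mRNA by RT-PCR + 6-FAM primer extension, HpaI digest, capillary electrophoresis. Gain/loss fit vs DMSO baseline.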

Assay [16] is described as follows: ATG_VDRE_CIS: Attagene CIS-FACTORIAL HepG2 Assay for human Vitamin D Receptor Element (VDRE) (AID 2282968). To be noted: HepG2 VDRE cis-reporter transcription, actives raise or lower the signal. The method in brief:
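Transiently transfected HepG2 cells carrying cis-regulated reporter transcription units were exposed for 24 h. Reporter mRNA was measured by RT-PCR with fluorescent labelling and capillary electrophoresis, and fitted in both directions against DMSO.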

The target in assay [17] is Nuclear receptor subfamily 1 group I member 3 (Homo sapiens) (UniProt Q14994). Briefly: ATG_CAR_TRANS: Attagene TRANS-FACTORIAL HepG2 Assay for human Constitutive Androstane Receptor (CAR) (AID 2282969; active = hit-call score of the fitted dose curve at least 0.9, where 1 is the maximum;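 also: activators raise reporter mRNA above DMSO so AC50 marks induction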). To be noted: HepG2 Attagene TRANS-FACTORIAL CAR reporter. The method in brief: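 HepG2 cells transiently transfected with GAL4-UAS reporter units; TRANS format reads activity of exogenous chimeric NR-Gal4 protein. After 24 h dosing, reporter mRNA quantified by RT-PCR, 6-FAM labelling and capillary electrophoresis; gain of signal fitted against DMSO.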
Nuclear receptor subfamily 1 group I member 3 (Homo sapiens), sequence (Q14994 whole entry, looked up, the tested form may be a part): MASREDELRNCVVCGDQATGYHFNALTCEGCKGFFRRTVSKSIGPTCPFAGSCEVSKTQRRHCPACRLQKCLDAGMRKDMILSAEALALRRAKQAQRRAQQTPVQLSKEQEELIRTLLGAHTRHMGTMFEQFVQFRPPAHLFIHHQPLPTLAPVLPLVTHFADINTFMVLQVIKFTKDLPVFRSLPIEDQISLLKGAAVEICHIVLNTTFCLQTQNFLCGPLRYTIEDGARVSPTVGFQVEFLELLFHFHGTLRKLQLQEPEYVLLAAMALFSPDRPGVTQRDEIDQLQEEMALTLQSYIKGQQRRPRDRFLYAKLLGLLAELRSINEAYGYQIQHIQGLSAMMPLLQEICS

Assay [18] concerns the target Steroid hormone receptor ERR1 (Homo sapiens) (UniProt P11474). Briefly: ATG_ERRa_TRANS: Attagene TRANS-FACTORIAL HepG2 Assay for human Estrogen-Related Receptor alpha (ERRa) (AID 2282971; active = hit-call score of the fitted dose curve at least 0.9, where 1 is the maximum). As to conditions: HepG2 Attagene TRANS reporter, ERRa transactivation. The method in brief:
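HepG2 cells transiently transfected with multiplexed GAL4-UAS reporter units reading chimeric ERRa-Gal4 activity; 24 h compound exposure. Reporter mRNA measured by RT-PCR, 6-FAM labelling, HpaI digest and capillary electrophoresis; gain of signal fitted versus DMSO baseline.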

For assay [19], the target named is Estrogen-related receptor gamma (Homo sapiens) (UniProt P62508). Briefly: ATG_ERRg_TRANS: Attagene TRANS-FACTORIAL HepG2 Assay for human Estrogen-Related Receptor gamma (ERRg) (AID 2282977; active = hit-call score of the fitted dose curve at least 0.9, where 1 is the maximum;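 also: hits increase reporter signal over DMSO so potencies reflect activators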). As to conditions: HepG2 Attagene TRANS reporter, ERRg transactivation. The essentials:
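Transfect HepG2 with multiple GAL4-UAS reporter transcription units; dose chemicals 24 h; isolate RNA, reverse-transcribe with oligo(dT), PCR-amplify, label with 6-FAM, digest with HpaI; size fragments by capillary electrophoresis. DMSO serves as negative control.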

Assay [20] has as its target Glucocorticoid receptor (Homo sapiens) (UniProt P04150). The assay is described as follows: ATG_GR_TRANS: Attagene TRANS-FACTORIAL HepG2 Assay for human Glucocorticoid Receptor (GR) (AID 2282978; active = hit-call score of the fitted dose curve at least 0.9, where 1 is the maximum;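 also: activators score as hits since higher reporter transcript over DMSO is fitted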). To be noted: HepG2 Attagene TRANS GR reporter, mRNA transcription. The essentials: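 Fluorescent capillary-electrophoresis quantitation of reporter mRNA is the readout, taken 24 h after dosing human HepG2 cells carrying transiently transfected GAL4-UAS reporter units activated by chimeric NR-GAL4 fusions; activity scored as induction over DMSO.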

Results filed as inconclusive are left out. The source holds several records for some structures; these can differ, active in one and inactive in another. Calls of active or inactive are those of the source. The calls were made as follows, unless noted: active = hit-call score of the fitted dose curve at least 0.9, where 1 is the maximum; inactive = score below 0.9.

As usually defined, the AC50 is the concentration at which the activity in the assay is half-maximal.

Signal transducer and activator of transcription 3 (Homo sapiens), sequence (P40763 whole entry, looked up): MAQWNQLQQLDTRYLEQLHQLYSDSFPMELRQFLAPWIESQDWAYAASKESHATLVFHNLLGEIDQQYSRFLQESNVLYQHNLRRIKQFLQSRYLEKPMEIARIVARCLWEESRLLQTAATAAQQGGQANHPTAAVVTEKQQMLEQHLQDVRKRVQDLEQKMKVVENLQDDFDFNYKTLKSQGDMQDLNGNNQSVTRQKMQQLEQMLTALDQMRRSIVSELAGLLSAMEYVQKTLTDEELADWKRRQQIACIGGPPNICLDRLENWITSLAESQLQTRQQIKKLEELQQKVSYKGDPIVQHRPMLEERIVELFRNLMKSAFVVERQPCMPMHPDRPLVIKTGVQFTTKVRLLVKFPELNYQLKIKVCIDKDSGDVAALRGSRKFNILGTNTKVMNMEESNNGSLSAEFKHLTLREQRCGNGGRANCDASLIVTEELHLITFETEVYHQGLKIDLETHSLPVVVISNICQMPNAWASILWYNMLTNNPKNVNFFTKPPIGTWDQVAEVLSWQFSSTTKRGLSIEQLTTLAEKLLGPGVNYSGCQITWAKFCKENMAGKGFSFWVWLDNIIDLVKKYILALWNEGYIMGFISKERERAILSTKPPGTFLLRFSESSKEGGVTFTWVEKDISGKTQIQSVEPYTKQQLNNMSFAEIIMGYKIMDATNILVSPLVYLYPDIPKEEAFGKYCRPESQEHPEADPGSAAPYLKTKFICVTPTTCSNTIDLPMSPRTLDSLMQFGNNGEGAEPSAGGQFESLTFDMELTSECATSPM
Transcription factor Sp1 (Homo sapiens), sequence (P08047 whole entry, looked up): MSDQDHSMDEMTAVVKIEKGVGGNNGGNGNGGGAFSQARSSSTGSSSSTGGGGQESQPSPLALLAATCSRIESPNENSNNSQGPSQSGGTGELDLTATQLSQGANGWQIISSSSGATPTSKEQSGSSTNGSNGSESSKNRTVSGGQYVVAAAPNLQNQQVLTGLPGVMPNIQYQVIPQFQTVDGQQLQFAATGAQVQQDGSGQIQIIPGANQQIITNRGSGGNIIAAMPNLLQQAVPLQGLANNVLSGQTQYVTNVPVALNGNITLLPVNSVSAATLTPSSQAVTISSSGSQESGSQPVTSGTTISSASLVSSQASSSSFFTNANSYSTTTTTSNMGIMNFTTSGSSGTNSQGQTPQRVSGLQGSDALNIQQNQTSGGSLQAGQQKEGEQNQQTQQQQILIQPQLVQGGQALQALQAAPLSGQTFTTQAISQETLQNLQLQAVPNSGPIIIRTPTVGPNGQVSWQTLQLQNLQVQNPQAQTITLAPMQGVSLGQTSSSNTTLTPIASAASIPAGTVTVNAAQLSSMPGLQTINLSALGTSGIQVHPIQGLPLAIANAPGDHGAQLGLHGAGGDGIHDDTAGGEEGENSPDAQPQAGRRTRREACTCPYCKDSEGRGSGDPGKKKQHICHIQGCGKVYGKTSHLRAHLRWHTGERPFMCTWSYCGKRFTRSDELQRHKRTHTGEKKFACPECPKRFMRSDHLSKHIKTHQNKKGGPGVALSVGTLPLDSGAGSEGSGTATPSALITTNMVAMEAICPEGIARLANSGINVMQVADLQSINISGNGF
X-box-binding protein 1 (Homo sapiens), sequence (P17861 whole entry, looked up): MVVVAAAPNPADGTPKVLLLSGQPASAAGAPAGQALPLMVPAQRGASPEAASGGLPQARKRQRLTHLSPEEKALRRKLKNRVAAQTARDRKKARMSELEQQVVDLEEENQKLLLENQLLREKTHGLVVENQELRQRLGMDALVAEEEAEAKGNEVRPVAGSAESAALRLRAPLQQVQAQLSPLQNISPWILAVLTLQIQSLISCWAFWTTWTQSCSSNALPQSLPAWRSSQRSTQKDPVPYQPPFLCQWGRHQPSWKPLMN
Glucocorticoid receptor (Homo sapiens), sequence (P04150 whole entry, looked up, the tested form may be a part): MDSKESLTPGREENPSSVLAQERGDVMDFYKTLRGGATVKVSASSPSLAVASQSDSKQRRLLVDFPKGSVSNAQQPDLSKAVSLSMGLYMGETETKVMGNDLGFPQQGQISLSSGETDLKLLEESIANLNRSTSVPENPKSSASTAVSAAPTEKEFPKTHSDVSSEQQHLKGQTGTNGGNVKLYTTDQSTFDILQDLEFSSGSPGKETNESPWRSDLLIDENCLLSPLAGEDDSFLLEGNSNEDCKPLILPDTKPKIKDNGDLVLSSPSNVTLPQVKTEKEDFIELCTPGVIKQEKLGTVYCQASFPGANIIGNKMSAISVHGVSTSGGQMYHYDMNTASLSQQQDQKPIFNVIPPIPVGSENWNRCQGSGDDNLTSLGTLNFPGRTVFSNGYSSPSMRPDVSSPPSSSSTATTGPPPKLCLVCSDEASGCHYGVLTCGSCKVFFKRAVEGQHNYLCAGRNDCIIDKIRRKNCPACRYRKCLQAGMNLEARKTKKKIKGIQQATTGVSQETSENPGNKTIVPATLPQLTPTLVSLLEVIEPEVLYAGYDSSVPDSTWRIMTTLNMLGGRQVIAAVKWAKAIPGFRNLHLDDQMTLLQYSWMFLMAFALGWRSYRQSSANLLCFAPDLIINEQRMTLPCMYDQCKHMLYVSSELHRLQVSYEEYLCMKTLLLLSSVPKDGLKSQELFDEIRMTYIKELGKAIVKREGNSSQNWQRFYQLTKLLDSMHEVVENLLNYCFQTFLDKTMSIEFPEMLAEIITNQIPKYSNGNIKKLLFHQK
Steroid hormone receptor ERR1 (Homo sapiens), sequence (P11474 whole entry, looked up, the tested form may be a part): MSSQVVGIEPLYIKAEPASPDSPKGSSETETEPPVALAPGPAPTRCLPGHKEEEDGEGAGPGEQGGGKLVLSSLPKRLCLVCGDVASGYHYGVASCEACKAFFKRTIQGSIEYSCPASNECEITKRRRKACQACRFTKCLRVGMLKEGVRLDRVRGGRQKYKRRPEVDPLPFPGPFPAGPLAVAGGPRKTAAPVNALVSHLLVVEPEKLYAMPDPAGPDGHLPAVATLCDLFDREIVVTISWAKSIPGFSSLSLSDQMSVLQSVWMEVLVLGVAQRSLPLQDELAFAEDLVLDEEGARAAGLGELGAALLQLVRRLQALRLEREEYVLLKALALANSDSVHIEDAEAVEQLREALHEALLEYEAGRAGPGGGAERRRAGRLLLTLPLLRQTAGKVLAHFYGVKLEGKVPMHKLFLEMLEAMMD
Estrogen-related receptor gamma (Homo sapiens), sequence (P62508 whole entry, looked up, the tested form may be a part): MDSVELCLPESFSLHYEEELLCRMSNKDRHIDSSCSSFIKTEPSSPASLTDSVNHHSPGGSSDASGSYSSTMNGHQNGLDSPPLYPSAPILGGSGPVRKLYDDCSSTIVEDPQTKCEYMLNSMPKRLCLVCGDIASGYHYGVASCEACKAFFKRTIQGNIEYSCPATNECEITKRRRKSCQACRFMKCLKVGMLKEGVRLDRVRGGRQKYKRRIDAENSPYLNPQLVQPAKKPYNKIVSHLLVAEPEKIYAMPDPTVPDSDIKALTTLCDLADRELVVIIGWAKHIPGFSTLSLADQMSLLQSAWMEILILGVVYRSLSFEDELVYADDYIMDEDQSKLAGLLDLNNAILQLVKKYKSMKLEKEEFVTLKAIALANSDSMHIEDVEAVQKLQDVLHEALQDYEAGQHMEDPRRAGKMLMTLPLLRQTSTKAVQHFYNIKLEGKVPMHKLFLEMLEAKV

`NCCN`: the AC50 in [1] was 164 µM (active). In addition, the compound was classed as inactive in assay [1], in assay [2], in [3], in [4], in assay [5] and in assay [6]. The call in assay [7], in [8], in assay [9], in assay [10], in assay [11] and in assay [12] was inactive. The result in assay [13] and in assay [14] was inactive.

As to `C=Cc1ccc(O)c(OC)c1`, the concentration at half-maximal activity (AC50) in assay [1] is 26.6 µM (active); in assay [2] it was 13 µM (active); in assay [16], 44.7 µM (active). Besides, the compound was classed as inactive in [3], in [4], in assay [5], in assay [6], in [7] and in [8]. The result in [15], in [9], in assay [10], in [17], in assay [11] and in assay [12] was inactive. For the same compound, the compound was classed as inactive in [13] and in assay [14].

As to `Cc1cncc(C)c1`, the result in [1], in assay [2], in assay [3], in assay [4], in [5] and in [6] was inactive. Also, the outcome in assay [7], in assay [8], in assay [15], in assay [9], in assay [10] and in [16] was inactive. Further, the call in assay [17], in assay [11], in assay [18], in assay [12], in [13] and in assay [19] was inactive.

Turning to `OCCN1CN(CCO)CN(CCO)C1`, the AC50 in assay [1] is 30 µM (active); in [4], 150 µM (active); in assay [5], 144 µM (active); in assay [12] it was 164 µM (active). In addition, the compound was called inactive in [2], in [3], in [6], in assay [7], in assay [8] and in [15]. Moreover, the result in assay [9], in assay [10], in assay [16], in [13], in assay [14] and in [20] was inactive.

Values taken from PubChem BioAssay (EPA / NIEHS).
